# Laboratory results from PubChem BioAssay AID1259343 (VanderVen Lab, College of Veterinary Medicine, Cornell …, 2017).
# Hit rate of the full screen: of about 6,200 compounds, about 2,900 (47%) were called active. So high a share suggests a set chosen from earlier hits. Some of the results follow. Values without a mark were called inactive. No stated cut-off is given here; in the data, active means inhibition above about 50%; inactive means the rest.
# Assay: Mycobacterium tuberculosis growth inhibition, primary screen (AID 1259343)
# Conditions: inhibition: at 10 µM, active compounds read high; outcome: 10 uM
row,SMILES,inhibition
1,O=C(O)c1cc(F)ccc1NS(=O)(=O)c1ccc(Cl)cc1,70% (active)
2,CCCc1ccc(CN2CCN(Cc3cccc(F)c3)CC2)o1,45.4%
3,CC[N+](CC)=c1ccc2nc3c(cc(N)c4ccccc43)oc-2c1,102% (active)
4,O=S(=O)(c1ccc(F)cc1)N1CCCC(OCc2cc(F)cc(F)c2)C1 (centres undefined),2.58%
5,CCc1cc(C=NC2CCCCC2)c(O)s1,54.5% (active)
6,CCC(CC)C(=O)Nc1cc(-c2cccs2)nn1-c1nc(C)c(C)c(=O)[nH]1,-21.5%
7,Clc1ccc2c(Oc3cccc(Br)c3)ccnc2c1,0.33%
8,CCCCS(=O)(=O)NCCOc1ccc(C)cc1,75% (active)
9,O=c1[nH]c2c(Cl)c(Cl)c(Cl)cc2o1,31.7%
10,CC1CN(C(=O)c2ccc(NC(=O)C3CC3)cc2)c2ccccc2O1 (centres undefined),87.7% (active)
11,COc1ccccc1C(=O)Nc1cc(C)nn1-c1nc(C)cc(=O)[nH]1,99.4% (active)
12,COc1ccc(-c2cc3nc(C)cc(NC(C)c4ccccc4)n3n2)cc1OC (centres undefined),26.1%
13,Cc1cc(=O)[nH]c(-n2nc(C3CC3)cc2NC(=O)c2cccc3ccccc23)n1,99.8% (active)
14,Oc1c(Br)cc2oc3c(c2c1C=NCc1ccncc1)CCCC3,84% (active)
15,Cc1cc(N2CC[C@@H](c3ccc4c(c3)OCO4)[C@H](O)C2)nc2cc(F)ccc12,11.3%
16,COCc1ccc(CN2CCC(C(=O)Nc3cccc(-c4cccc(Cl)c4)c3)CC2)o1,62.3% (active)
17,CC(C)Cc1cc(C(=O)N2CCOC(CCCc3ccccc3)C2)n[nH]1 (centres undefined),54.1% (active)
18,Brc1ccc(CSc2nnc(-c3ccc4c(c3)OCO4)o2)cc1,59.2% (active)
19,Cc1cccn2c(=O)c(C=NCCO)c(NCc3ccco3)nc12,45.5%
20,CC1CCN(CC(=O)Nc2ccc([N+](=O)[O-])cc2)CC1,8.26%
21,Cc1cc(C)cc(N2C(=O)C3N=NN(c4ccc(Br)c(C)c4)C3C2=O)c1 (centres undefined),89% (active)
22,COc1ccc(C2N=C(c3ccccc3C)NO2)cc1O (centres undefined),inactive
23,CC(C)(C)c1ccc(OCc2ccc(-c3nnco3)cc2)cc1,49.7%
24,CCc1ccc(S(=O)(=O)NCCOc2ccc(-c3ccc(F)cc3)nn2)s1,92.4% (active)
25,CCCCC1C=CCN1C(=O)c1c(O)cccc1O (centres undefined),3.76%

row,SMILES,inhibition
1,COCCn1c(O)c(C=NNC(=O)c2cc(Cl)ccc2O)c(=O)[nH]c1=S,45.1%
2,CC(NCc1ccc(C(C)(C)C)cc1)c1ccc(S(C)(=O)=O)cc1 (centres undefined),59.5% (active)
3,CCOc1ccc(OCCCOc2ccc([N+](=O)[O-])cc2)cc1,23%
4,COc1cccc(CNc2nccn(-c3cccc(Cl)c3)c2=O)c1,13.4%
5,Cc1ccc(-c2nc(COc3ccc(C)cn3)co2)cc1,58.5% (active)
6,CCOC(=O)C(=O)N1CCC(c2nc(-c3ccc(F)c(F)c3)no2)CC1,75.8% (active)
7,O=C(CN(Cc1ccccc1)C(=O)c1ccc(Cl)c(Cl)c1)Nc1cc(-c2ccccc2)nn1-c1ccc(F)cc1,-13.3%
8,COc1cc(NC(=O)c2ccc(C)s2)cc(OC)c1OC,6.84%
9,O=C(NCC1CCCCO1)c1ccc2oc(CCCc3ccccc3)nc2c1 (centres undefined),47%
10,CCc1ccsc1CNC(=O)c1sccc1Br,24.1%
11,CCC(C)(C)NC(=O)COC(=O)c1ccc(-c2ccc(O)cc2)cc1,50.1% (active)
12,Cc1noc(C)c1CN1CCN2C=C(C(=O)Nc3ccc(-n4cccc4)cc3)OC2=NC1=O,30.7%
13,O=c1c2ccccc2nnn1CSc1ccc(F)cc1,72.2% (active)
14,CC1CC(C)CN(S(=O)(=O)NCc2cc3ccccc3[nH]2)C1 (centres undefined),27.9%
15,Cc1cc(/C=C(/Cl)c2nc(-c3cccs3)no2)cc(C)c1O,32.2%
16,NC(=O)CSc1nccc2c(OCc3ccc(F)cc3)cccc12,77.4% (active)
17,CC1CC(=NNc2nc3ccccc3s2)CC(C)(C)C1 (centres undefined),23.3%
18,CN(Cc1c(F)cccc1Cl)c1cncc(-n2cccn2)n1,83.7% (active)
19,O=C(CSc1nnc(C23CC4CC(CC(C4)C2)C3)o1)N1CCCC1,45.1%
20,CCC(=O)Nc1c(-c2cc(C)cc(C)c2)nc2cc(C)ccn12,5.69%
21,O=S(=O)(Cc1ccccc1)c1nnnn1-c1ccccc1,101% (active)
22,CC1CCN(S(=O)(=O)NC(C)c2ccc(F)cc2)CC1 (centres undefined),17.4%
23,c1csc(-c2nnc(CON=C3c4ccccc4-c4ccccc43)o2)c1,26.7%
24,CCOC(=O)CNc1c(-c2ccccc2Cl)nc2ccc(Br)cn12,88.4% (active)
